Test results taken from PubChem BioAssay (Tox21).
“And” between values parts separate entries of the source, which are not always exact repeats. Equal values may be shown once. Records with an inconclusive call do not appear. Entries that show only a call come without a potency. Some compounds were tested as several samples or in several runs, with calls that do not always agree. The source made the active and inactive calls. Unless noted, calls follow the shape of the dose curve; as a rule, active = well fitted curve in the direction sought with a large enough effect in the repeat runs; inconclusive = weak or mixed curves; inactive = no such curve, though single readings can be large; an effect the other way counts as inactive or inconclusive.

What was measured:
[1] = biological target: Retinoic acid receptor RXR-alpha (Homo sapiens) (UniProt P19793); experiment: qHTS assay to identify small molecule agonists of the RXR signaling pathway (AID 1159527; calls by dose curve; also: nearly all actives have a fitted effect of over 35% in size)
Procedure, shortened: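 qHTS of the Tox21 10K library in GeneBLAzer RXR-alpha HEK 293T cells carrying a beta-lactamase reporter […]; 16 hr treatment, 9-cis retinoic acid as agonist control, FRET read-out.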

[2] = qHTS assay to identify small molecule agonists of the RXR signaling pathway - cell viability counter screen (AID 1159529); also: nearly all actives have a fitted effect of over 50% in size; also: potency is read from the fitted curve at half-maximal effect
Procedure, shortened: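 Cell viability is measured by CellTiter-Glo luminescence, 30 min at room temperature, in wells already read for beta-lactamase. Engineered HEK 293T cells (RXR-alpha-UAS-bla) are dosed 16 hr at 37 C. Tetraoctyl ammonium bromide serves as positive control.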

[3] = qHTS assay to identify small molecule antagonists of the retinoid acid receptor (RAR) signaling pathway - cell viability counter screen (AID 1159551); also: nearly all actives have a fitted effect of over 35% in size
Procedure, shortened: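 Viability of C3RL4 cells is quantified from ATP by luminescence after 6 h treatment at 37 C with compounds and 1 uM retinol.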

[4] = qHTS assay to identify small molecule antagonists of the estrogen related receptor (ERR) signaling pathway - cell viability counter screen (AID 1224818); also: series mostly up to about 46 µM
Procedure, shortened: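 Cytotoxicity check run alongside the ERR antagonist screen: cells exposed to test compounds 17.5 h at 37 C, viability taken as CellTiter-Fluor fluorescence intensity.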

[5] = qHTS assay to identify small molecule antagonists of the estrogen related receptor (ERR) signaling pathway (AID 1224819;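 also: luminescence from an ERR-driven luciferase reporter measured with One-Glo reagent; series mostly up to about 46 µM; nearly all actives have a fitted effect of over 50% in size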)
Procedure, shortened: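 ERR reporter cells were plated at 2,000 cells/well and left 6 h at 37 C/5% CO2 before pin-tool transfer of compounds in DMSO. After 18 h at 37 C, One-Glo was added and luminescence was read 30 min later at room temperature.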

[6] = qHTS assay to identify small molecule agonists of the estrogen related receptor (ERR) signaling pathway (AID 1224820)
Procedure, shortened: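 Luminescence readout (One-Glo, 30 min RT) from NTP-supplied ERR cell line exposed to compounds for 18 h at 37 C. Cells seeded 2,000 per well and pre-incubated 6 h before pin-tool compound transfer.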

[7] = system: estrogen-related receptor alpha (ERRalpha) with PGC-1alpha coactivator, human; experiment: qHTS assay to identify small molecule antagonists of the estrogen related receptor signaling pathway with the pleiotropic PPARgamma coactivator (PGC) (AID 1224821; calls by dose curve;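 also: series mostly up to about 46 µM; lower luminescence signal means antagonism of PGC/ERR signalling; nearly all actives have a fitted effect of over 50% in size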)
Procedure, shortened: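 PGC/ERR reporter cells; 6 h pre-incubation 37 C/5% CO2; pin-tool compound in DMSO, 18 h 37 C; One-Glo added, 30 min RT; luminescence read. qHTS antagonist mode.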

[8] = qHTS assay to identify small molecule antagonists of the estrogen related receptor signaling pathway with the pleiotropic PPARgamma coactivator (PGC) cell viability counter screen (AID 1224822; also: series mostly up to about 46 µM)
Procedure, shortened: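 Viable cell signal (CellTiter-Fluor, 30 min, 37 C/5% CO2) was measured in PGC/ERR cells after a 17.5 h compound incubation.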

[9] = qHTS assay to identify small molecule agonists of the estrogen related receptor signaling pathway with the pleiotropic PPARgamma coactivator (PGC) (AID 1224823)
Procedure, shortened: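 Luminescence readout (One-Glo, 30 min RT) from PGC/ERR cell line treated 18 h at 37 C with pin-tool-delivered DMSO compound solutions; cells plated 6 h before dosing. Quantitative HTS format.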

[10] = qHTS assay to identify small molecule antagonists of the estrogen related receptor (ERR) signaling pathway from Tox21 library - cell viability counter screen (AID 1224834); also: nearly all actives have a fitted effect of over 30% in size; also: potency is read from the fitted curve at half-maximal effect
Procedure, shortened: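 In this quantitative HTS format, ERR cells receive compounds in DMSO and are incubated for 17.5 h at 37 C. Live-cell protease activity is then detected with CellTiter-Fluor.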

[11] = biological target: Luciferin 4-monooxygenase (Photinus pyralis) (UniProt P08659); experiment: qHTS assay to identify small molecule inhibitors of firefly luciferase (AID 1224835); also: series mostly up to about 120 µM; nearly all actives have a fitted effect of over 25% in size
Procedure, shortened: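 Inhibition of purified Photinus luciferase is measured by luminescence. Substrate levels (D-luciferin, ATP) sit at their KM values. Each compound is tested in a concentration series.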

[12] = qHTS assay to identify small molecule agonists of the constitutive androstane receptor (CAR) signaling pathway - cell viability counter screen (AID 1224836); also: nearly all actives have a fitted effect of over 45% in size; also: potency is read from the fitted curve at half-maximal effect
Procedure, shortened: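 Counter screen multiplexed with the CAR reporter readout: HepG2 cells co-transfected with hCAR and the CYP2B6-2.2kb construct receive a 15-concentration compound series and 0.75 uM PK11195 (final), then CellTiter-Fluor fluorescence is read after 23 h.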

[13] = qHTS assay to identify small molecule antagonists of the constitutive androstane receptor (CAR) signaling pathway - cell viability counter screen (AID 1224837); also: nearly all actives have a fitted effect of over 45% in size; also: potency is read from the fitted curve at half-maximal effect
Procedure, shortened: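 In quantitative HTS format, compounds at 15 concentrations were applied to HepG2 cells double-transfected with hCAR and CYP2B6-2.2kb under 50 nM CITCO stimulation; live-cell protease activity was read after 23 hr via CellTiter-Fluor.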

[14] = biological target: Nuclear receptor subfamily 1 group I member 3 (Homo sapiens) (UniProt Q14994); experiment: qHTS assay to identify small molecule antagonists of the constitutive androstane receptor (CAR) signaling pathway (AID 1224838); also: nearly all actives have a fitted effect of over 40% in size
Procedure, shortened: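 CITCO-stimulated (50 nM final) HepG2 cells stably transfected with hCAR and CYP2B6-2.2kb luciferase were exposed to compounds at 15 concentrations for 24 h at 37 C/5% CO2. A luciferase reagent was added and luminescence recorded after 30 min.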

[15] = biological target: Nuclear receptor subfamily 1 group I member 3 (Homo sapiens) (UniProt Q14994); experiment: qHTS assay to identify small molecule agonists of the constitutive androstane receptor (CAR) signaling pathway (AID 1224839); also: series mostly up to about 92 µM; nearly all actives have a fitted effect of over 15% in size
Procedure, shortened: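 A 15-concentration quantitative screen uses HepG2 cells co-transfected stably with human CAR and CYP2B6-2.2kb reporter. Treatment lasts 24 h with 0.75 uM PK11195 final present; ONE-Glo luminescence is the signal.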

[16] = qHTS assay to identify small molecule antagonists of the estrogen related receptor signaling pathway with the pleiotropic PPARgamma coactivator (PGC) from Tox21 10K library - cell viability counter screen (AID 1224840; active = well fitted cell-killing curve with a large enough effect in the repeat runs, not every such curve was filed as active; also: nearly all actives have a fitted effect of over 40% in size; also: potency is read from the fitted curve at half-maximal effect)
Procedure, shortened: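 Viability counter screen, PGC/ERR cells: 17.5 h compound exposure at 37 C, CellTiter-Fluor fluorescence endpoint.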

[17] = qHTS assay to identify small molecule antagonists of the estrogen related receptor signaling pathway with the pleiotropic PPARgamma coactivator (PGC) from Tox21 10K library (AID 1224841; call rule not given here; also: series mostly up to about 92 µM; actives are mostly falling curves and most rising ones were filed inactive; nearly all actives have a fitted effect of over 50% in size)
Procedure, shortened: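 In the PGC/ERR line, DMSO solutions of test chemicals are pin-delivered to 2,000 cells/well six hours after dispensing. Following eighteen hours' incubation, One-Glo reagent is added and luminescence recorded.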

[18] = qHTS assay to identify small molecule agonists of the estrogen related receptor signaling pathway with the pleiotropic PPARgamma coactivator (PGC) from Tox21 10K library (AID 1224842); also: nearly all actives have a fitted effect of over 15% in size
Procedure, shortened: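 Luminescence from One-Glo (30 min, room temperature) measured after PGC/ERR cells had 18 h at 37 C with pinned compound (23 nL in DMSO). Cells had been seeded at 2,000 per well and pre-incubated 6 h.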

[19] = qHTS assay to identify small molecule antagonists of the retinoic acid receptor (RAR) signaling pathway (AID 1159552; also: nearly all actives have a fitted effect of over 50% in size)
Procedure, shortened: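 Quantitative HTS in C3RL4 RARE-luciferase reporter cells. Compounds were added with 1 uM (final) retinol; luminescence was read after 6 hr.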

Sequence of Nuclear receptor subfamily 1 group I member 3 (Homo sapiens) (Q14994 whole entry, looked up): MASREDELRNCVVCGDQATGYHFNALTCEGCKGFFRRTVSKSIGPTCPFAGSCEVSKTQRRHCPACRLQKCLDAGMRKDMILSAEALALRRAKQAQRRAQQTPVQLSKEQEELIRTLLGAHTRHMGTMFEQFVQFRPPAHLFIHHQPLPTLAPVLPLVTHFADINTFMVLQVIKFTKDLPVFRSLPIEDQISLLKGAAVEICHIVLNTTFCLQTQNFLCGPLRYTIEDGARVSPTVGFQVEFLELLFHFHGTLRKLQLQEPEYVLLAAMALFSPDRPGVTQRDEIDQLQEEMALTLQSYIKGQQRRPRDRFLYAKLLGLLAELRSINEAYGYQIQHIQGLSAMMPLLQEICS
Sequence of Luciferin 4-monooxygenase (Photinus pyralis) (P08659 whole entry, looked up): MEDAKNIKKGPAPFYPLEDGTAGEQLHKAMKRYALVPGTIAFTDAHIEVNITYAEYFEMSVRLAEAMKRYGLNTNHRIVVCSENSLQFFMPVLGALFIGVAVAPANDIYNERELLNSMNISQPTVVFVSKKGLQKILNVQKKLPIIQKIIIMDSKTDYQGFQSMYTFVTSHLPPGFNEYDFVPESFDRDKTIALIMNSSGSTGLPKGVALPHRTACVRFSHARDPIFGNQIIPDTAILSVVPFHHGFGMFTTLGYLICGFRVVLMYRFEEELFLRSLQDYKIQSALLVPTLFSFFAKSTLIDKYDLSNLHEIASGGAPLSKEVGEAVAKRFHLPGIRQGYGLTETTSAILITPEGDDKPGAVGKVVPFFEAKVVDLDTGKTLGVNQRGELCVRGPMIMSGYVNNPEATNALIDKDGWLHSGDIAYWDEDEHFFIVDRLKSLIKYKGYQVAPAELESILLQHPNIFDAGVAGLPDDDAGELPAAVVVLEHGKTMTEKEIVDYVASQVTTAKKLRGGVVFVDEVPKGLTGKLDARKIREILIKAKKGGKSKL
Sequence of Retinoic acid receptor RXR-alpha (Homo sapiens) (P19793 whole entry, looked up): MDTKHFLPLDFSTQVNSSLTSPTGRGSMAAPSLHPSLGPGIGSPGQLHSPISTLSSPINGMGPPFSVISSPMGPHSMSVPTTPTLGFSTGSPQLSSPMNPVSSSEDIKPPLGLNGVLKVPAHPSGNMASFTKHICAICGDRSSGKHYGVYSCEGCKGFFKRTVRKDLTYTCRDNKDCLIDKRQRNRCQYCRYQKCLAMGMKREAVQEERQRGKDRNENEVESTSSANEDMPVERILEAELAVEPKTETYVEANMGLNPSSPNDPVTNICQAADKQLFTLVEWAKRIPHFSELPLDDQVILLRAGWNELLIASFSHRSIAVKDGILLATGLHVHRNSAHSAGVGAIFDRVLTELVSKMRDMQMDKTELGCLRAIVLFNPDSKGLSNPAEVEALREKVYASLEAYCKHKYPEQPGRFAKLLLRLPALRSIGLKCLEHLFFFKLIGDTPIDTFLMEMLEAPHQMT

SMILES | Potency [1] | Potency [2] | outcome [3] | outcome [4] | outcome [5] | outcome [6] | outcome [7] | outcome [8] | outcome [9] | Potency [10] | Potency [11] | Potency [12] | Potency [13] | Potency [14] | Potency [15] | Potency [16] | Potency [17] | outcome [18] | Potency [19]
COCCc1ccc(OCC(O)CNC(C)C)cc1 (stereo not drawn) | inactive | inactive | inactive | inactive | inactive | inactive | inactive | inactive | inactive | inactive | inactive | inactive | inactive | inactive | inactive | inactive | inactive | inactive | –
CC1(C)CO[C@@H](CC(=O)O)CN1 | inactive | inactive | inactive | – | – | – | – | – | – | inactive | inactive | inactive | inactive | inactive | inactive | – | inactive | inactive | inactive
CC/C=C\CCOC(C)=O | inactive | inactive | inactive | – | – | – | – | – | – | inactive | inactive | inactive | – | inactive | inactive | inactive | inactive | inactive | inactive
CS(=O)(=O)O | inactive | inactive | inactive | – | – | – | – | – | – | inactive | inactive | inactive | inactive | inactive | inactive | – | inactive | inactive | inactive
Cn1c(N)c(N=O)c(=O)n(C)c1=O | inactive | inactive | inactive | – | – | – | – | – | – | inactive | inactive | inactive | inactive | inactive | inactive | inactive | – | inactive | inactive
CC(C)(O)C(=O)c1ccccc1 | inactive | inactive | inactive | – | – | – | – | – | – | inactive | inactive | inactive | inactive | inactive | – | inactive | inactive | inactive | inactive
CC/C=C\CC/C=C/C(OCC)OCC | inactive | inactive | inactive | – | – | – | – | – | – | inactive | inactive | inactive | – | inactive | – | inactive | inactive | inactive | inactive
O=S(O)CO | inactive | inactive | inactive | – | – | – | – | – | – | – | inactive | inactive | inactive | inactive | inactive | inactive | inactive | inactive | inactive
COC(=O)c1cc(C(=O)OC)cc(S(=O)(=O)O)c1 | inactive | inactive | inactive | – | – | – | – | – | – | – | inactive | inactive | inactive | inactive | inactive | inactive | – | inactive | inactive
O=[N+]([O-])c1ccc(F)cc1F | inactive | inactive | inactive | – | – | – | – | – | – | inactive | inactive | inactive | inactive | – | inactive | inactive | inactive | inactive | inactive
CCC(C)C1CCCCC1=O (stereo not drawn) | inactive | inactive | inactive | – | – | – | – | – | – | inactive | inactive | inactive | inactive | – | inactive | – | inactive | inactive | inactive
CC(=O)Nc1c(I)cc(I)c(C(=O)O)c1I | inactive | inactive | inactive | – | – | – | – | – | – | inactive | inactive | inactive | inactive | – | inactive | inactive | inactive | inactive | inactive
COc1cc(C(=O)N2CCCCCCC2)cc(OC)c1OC | inactive | inactive | inactive | – | – | – | – | – | – | – | inactive | inactive | inactive | inactive | – | inactive | inactive | inactive | inactive
NC(=O)c1ccc([N+](=O)[O-])cc1 | inactive | inactive | inactive | – | – | – | – | – | – | inactive | inactive | inactive | – | – | inactive | inactive | inactive | inactive | inactive
C[C@@H]1CCN(C(=O)[C@H](CCCN=C(N)N)NS(=O)(=O)c2cccc3c2NC[C@H](C)C3)[C@@H](C(=O)O)C1 | inactive | inactive | inactive | – | – | – | – | – | – | – | inactive | inactive | inactive | inactive | inactive | inactive | inactive | inactive | inactive
N#Cc1ccc(C2CCCc3cncn32)cc1 (stereo not drawn) | – | inactive | inactive | – | – | – | – | – | – | inactive | inactive | inactive | inactive | – | inactive | inactive | inactive | inactive | inactive
CC(=O)OC/C=C(\C)CC/C=C(\C)CCC=C(C)C | inactive | inactive | inactive | – | – | – | – | – | – | inactive | inactive | inactive | inactive | inactive | inactive | inactive | inactive | inactive | inactive
O=C[C@H](O)[C@@H](O)[C@H](O)[C@H](O)CO | inactive | inactive | inactive | – | – | – | – | – | – | – | inactive | inactive | inactive | inactive | inactive | inactive | inactive | inactive | –
CCOC(=O)[C@H](CCc1ccccc1)N[C@@H](C)C(=O)N1[C@H](C(=O)O)C[C@@H]2CCC[C@@H]21 | inactive | inactive | inactive | – | – | – | – | – | – | inactive | inactive | inactive | – | – | – | inactive | – | inactive | inactive
CN(C)CCCN1c2ccccc2CCc2ccc(Cl)cc21 | inactive | 38.9 µM (active) | inactive | – | inactive | inactive | inactive | – | inactive | 54.5 µM (active) and 23.7 µM (active) | – | 48.6 µM (active) and 29.8 µM (active) | 48.6 µM (active) | – | inactive | 54.5 µM (active) and inactive | – | inactive | –
